# Source: the supplement of paper PMC8728848
# This is one part of a sample in which the strongest signals are shown more often than they occur.
# B1: rCnSL-proA (Clitocybe nebularis) (protein)
# chain: AAFFSLVVLLALLPFGIHASALPSTELTPRVNPNLPGPNDVFVGFRGTNNIVGAIYEKDGIKDTPLNNGADAEMGPGSYITDGLFTARIFASGSAGNNPGTTATVCKIYASGVQWRGAPKGYIPVAYFGNGPTAEQRRQTYLRTLGLPGTAIRFGNLNTNPGQGPTAPRQMVVPPGPLRSLLKASCFPAADTRLPQTLHYFEKRVDWNIITAADSQTWGH
# Experiments:
# Assay in all cases: glycan array binding signal (z-score within array); higher = stronger binding
# Settings in all cases: glycan notation: IUPAC condensed, linker removed
# [1] = molecular target: Gal(b1-4)GlcNAc(b1-3)Gal(b1-4)GlcNAc(b1-3)GalNAc
# How it was run: (§1)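 The binding signal is a Z-score computed within each array and averaged over linkers. Arrays of the same protein sequence at different concentrations or buffers were also averaged together. Data originate from 3228 arrays in the Consortium for Functional Glycomics database, kept only where the protein sequence was available.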
# [2] = molecular target: Gal(b1-4)GlcNAc(b1-3)[Fuc(a1-3)GlcNAc(b1-6)]Gal(b1-4)Glc
# How it was run: as §1
# Gal(b1-4)GlcNAc6P = molecular target: Gal(b1-4)GlcNAc6P
# How it was run: as §1
# Gal6S(b1-4)Glc = molecular target: Gal6S(b1-4)Glc
# How it was run: as §1
# [3] = molecular target: GalNAc(a1-3)GalNAc(b1-3)Gal(a1-4)Gal(b1-4)Glc
# How it was run: as §1
# [4] = molecular target: GalNAc(b1-3)Gal(a1-6)Gal(b1-4)Glc
# How it was run: as §1
# [5] = molecular target: GalNAc(b1-4)GlcNAc(b1-2)Man(a1-3)[GalNAc(b1-4)GlcNAc(b1-2)Man(a1-6)]Man(b1-4)GlcNAc(b1-4)GlcNAc
# How it was run: as §1
# [6] = molecular target: GlcNAc(b1-3)Gal(b1-4)GlcNAc(b1-2)Man(a1-3)[GlcNAc(b1-3)Gal(b1-4)GlcNAc(b1-2)Man(a1-6)]Man(b1-4)GlcNAc(b1-4)GlcNAc
# How it was run: as §1
# [7] = molecular target: GlcNAc(b1-3)Gal(b1-4)GlcNAc(b1-3)Gal(b1-4)GlcNAc(b1-3)Gal(b1-4)GlcNAc(b1-2)Man(a1-3)[GlcNAc(b1-3)Gal(b1-4)GlcNAc(b1-3)Gal(b1-4)GlcNAc(b1-3)Gal(b1-4)GlcNAc(b1-2)Man(a1-6)]Man(b1-4)GlcNAc(b1-4)GlcNAc
# How it was run: as §1
# [8] = molecular target: GlcNAc(b1-3)Gal(b1-4)GlcNAc(b1-3)Gal(b1-4)GlcNAc(b1-3)Gal(b1-4)GlcNAc(b1-2)Man(a1-3)[GlcNAc(b1-3)Gal(b1-4)GlcNAc(b1-3)Gal(b1-4)GlcNAc(b1-3)Gal(b1-4)GlcNAc(b1-2)Man(a1-6)]Man(b1-4)GlcNAc(b1-4)[Fuc(a1-6)]GlcNAc
# How it was run: as §1
# [9] = molecular target: GlcNAc(b1-3)[GlcNAc(b1-6)]Gal(b1-4)GlcNAc
# How it was run: as §1
# [10] = molecular target: GlcNAc(b1-4)GlcNAc(b1-4)GlcNAc
# How it was run: as §1
# [11] = molecular target: GlcNAc(b1-4)[GlcNAc(b1-6)]GalNAc
# How it was run: as §1
# [12] = molecular target: GlcNAc(b1-6)Gal(b1-4)GlcNAc
# How it was run: as §1
# [13] = molecular target: Man(a1-3)[Man(a1-6)]Man(a1-6)[Man(a1-3)]Man(b1-4)GlcNAc(b1-4)GlcNAc
# How it was run: as §1
# [14] = molecular target: Neu5Ac(a2-3)Gal(b1-3)GalNAc
# How it was run: as §1
# [15] = molecular target: Neu5Ac(a2-3)Gal(b1-3)GlcNAc(b1-2)Man(a1-3)[Neu5Ac(a2-3)Gal(b1-3)GlcNAc(b1-2)Man(a1-6)]Man(b1-4)GlcNAc(b1-4)GlcNAc
# How it was run: as §1
# [16] = molecular target: Neu5Ac(a2-3)Gal(b1-3)GlcNAc(b1-6)GalNAc
# How it was run: as §1
# [17] = molecular target: Neu5Ac(a2-3)Gal(b1-3)[Fuc(a1-4)]GlcNAc(b1-3)Gal(b1-4)[Fuc(a1-3)]GlcNAc
# How it was run: as §1
# [18] = molecular target: Neu5Ac(a2-3)Gal(b1-4)GlcNAc(b1-3)Gal(b1-4)GlcNAc(b1-3)Gal(b1-4)GlcNAc(b1-2)Man(a1-3)[Neu5Ac(a2-3)Gal(b1-4)GlcNAc(b1-3)Gal(b1-4)GlcNAc(b1-3)Gal(b1-4)GlcNAc(b1-2)Man(a1-6)]GalNAc
# How it was run: as §1
# [19] = molecular target: Neu5Ac(a2-3)Gal(b1-4)GlcNAc(b1-6)[Neu5Ac(a2-3)Gal(b1-3)]GalNAc
# How it was run: as §1
# [20] = molecular target: Neu5Ac(a2-3)Gal6S(b1-4)[Fuc(a1-3)]GlcNAc
# How it was run: as §1
# Neu5Ac(a2-6)Gal(b1-4)Glc = molecular target: Neu5Ac(a2-6)Gal(b1-4)Glc
# How it was run: as §1
# [21] = molecular target: Neu5Ac(a2-6)Gal(b1-4)GlcNAc(b1-2)Man(a1-3)[Man(a1-6)]Man(b1-4)GlcNAc(b1-4)GlcNAc
# How it was run: as §1
# [22] = molecular target: Neu5Ac(a2-6)Gal(b1-4)GlcNAc(b1-3)Gal(b1-4)GlcNAc
# How it was run: as §1
# [23] = molecular target: Neu5Ac(a2-6)Gal(b1-4)GlcNAc(b1-6)[Gal(b1-3)]GalNAc
# How it was run: as §1
# [24] = molecular target: Neu5Ac(a2-8)Neu5Ac(a2-8)Neu5Ac(a2-3)Gal(b1-4)Glc
# How it was run: as §1
# [25] = molecular target: Neu5Gc(a2-6)Gal(b1-4)GlcNAc
# How it was run: as §1
binder,measurement,setting,value
B1,glycan array binding signal (z-score),[1],1.57
same,glycan array binding signal (z-score),[2],0.661
same,glycan array binding signal (z-score),Gal(b1-4)GlcNAc6P,-1.27
same,glycan array binding signal (z-score),Gal6S(b1-4)Glc,-0.662
same,glycan array binding signal (z-score),[3],-0.574
same,glycan array binding signal (z-score),[4],0.329
same,glycan array binding signal (z-score),[5],3.42
same,glycan array binding signal (z-score),[6],0.077
same,glycan array binding signal (z-score),[7],-0.215
same,glycan array binding signal (z-score),[8],0.698
same,glycan array binding signal (z-score),[9],-0.723
same,glycan array binding signal (z-score),[10],-0.208
same,glycan array binding signal (z-score),[11],-0.002
same,glycan array binding signal (z-score),[12],-0.312
same,glycan array binding signal (z-score),[13],0.14
same,glycan array binding signal (z-score),[14],-0.476
same,glycan array binding signal (z-score),[15],5.37
same,glycan array binding signal (z-score),[16],0.201
same,glycan array binding signal (z-score),[17],-0.238
same,glycan array binding signal (z-score),[18],4.1
same,glycan array binding signal (z-score),[19],-0.211
same,glycan array binding signal (z-score),[20],-0.672
same,glycan array binding signal (z-score),Neu5Ac(a2-6)Gal(b1-4)Glc,-0.233
same,glycan array binding signal (z-score),[21],-0.337
same,glycan array binding signal (z-score),[22],-0.269
same,glycan array binding signal (z-score),[23],-0.387
same,glycan array binding signal (z-score),[24],-0.436
same,glycan array binding signal (z-score),[25],-0.088
